The record followed here is PubChem BioAssay AID1345083 (National Center for Advancing Translational Sciences (NCATS), 2018).

In all, about 94,000 compounds went through this assay and about 6,200 (6.6%) were called active. Entries that show only a call come without a potency. Inconclusive results (about 31%) are left out. The call rests on the fitted dose curve; in most records, active means well fitted inhibition curve with a large enough effect; inconclusive means small, poorly fitted or top-dose-only effect; inactive means flat fitted curve, though single readings scatter. The sample as a whole holds a higher share of actives than the screen did.
Potency means the concentration at half of the fitted maximal effect.

The assay can be described thus: Cytotoxic Profiling in HEK 293 Cell Line of Diverse Libraries Using Quantitative High-Throughput Screening. Further: nearly all actives have a fitted effect of over 60% in size. To be noted: HEK 293 viability, ATP luminescence (CellTiter-Glo), 48-72 h; series mostly up to 115 µM. The procedure, abridged: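 Cells seeded first (HEK 293, 250 cells/well), then compound added by pintool. Incubation ran 48 or 72 hr at 37 degree Celsius. CellTiter-Glo was added and luminescence imaged after 10 min at room temperature.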
Background: In ATP-based viability assays light output follows the ATP content of the culture.
`O=[S+]([O-])(c1cccs1)N1CCN(c2nccc(Nc3ccccc3F)n2)CC1`: the Potency is 35.5 µM (active).
Regarding `Cn1ncc2c(C(=O)NCc3ccc(F)cc3F)cc(-c3ccccc3C(F)(F)F)nc21`, the Potency was 31.6 µM (active).
As for `COc1ccc(C(=O)N2CCCC(C(=O)N3CCCC(c4nc5ccncc5[nH]4)C3)C2)cc1` (configuration not stated), the entry is “inactive”; as for `CN(CCc1ccccn1)[C@@H]1[C@H](O)[C@H](CO)O[C@@H]1CNC1CCOCC1`, “inactive”; as for `Cc1nc(-c2ccccc2OC2CN(S(=O)(=O)c3c(C)noc3C)C2)no1`, “inactive”.
As for `COc1cc(OC)cc(C(=O)N2CCCC(n3cc(-c4nc(C(C)C)no4)nn3)C2)c1` (configuration not stated), the entry is “inactive”; as for `CCOCC(=O)N1[C@@H]2CC[C@H]1CC(NC(=O)c1ccc(F)cc1)C2` (some centres not stated), “inactive”; as for `O=C1NCCC[C@@H]1NC(=O)[C@H]1CN(C(=O)CS(=O)(=O)c2ccccc2)CCN1C(=O)C1CCCCC1`, “inactive”.
In the case of `CN(C)C(=O)N1CCN(C(=O)c2cccc(-c3ccccn3)c2)CC1`, the Potency entry is “inactive”.
For the compound `O=C(CCc1ccc2c(c1)CNCCO2)NCC1CC1`, the Potency entry is “inactive”.
As for `COCC(=O)N[C@H]1CC(C)(C)[C@@H]2C[C@@](C)(O)CC[C@]12CCC(=O)N1CCN(c2ccccc2OC)CC1`, the entry is “inactive”; as for `COc1ccccc1-c1cnc(Nc2ccncc2)c2c1CCO2`, 63.1 µM (active); as for `CCNC(=O)c1noc(-c2ccc[nH]c2=O)n1`, “inactive”.
As for `CCOc1ccc(CC(=O)N2CCC(Cc3nc(-c4cnccn4)no3)CC2)cc1`, the entry is “inactive”.
`O=C(c1cccc(F)c1)N1CCCC(CN2CCOCC2)CC1` (configuration not stated): the Potency entry was “inactive”.
As for `COc1cccc(N2CCN(C(=O)C3(c4ccc(NC(C)=O)cc4)CCC3)CC2)c1`, the entry is “inactive”.
In the case of `COC(=O)[C@@H]1Cc2c([nH]c3ccccc23)[C@H]2C[C@H](NCCNC(C)=O)C[C@@H](c3ccc(C)cc3)N21`, the Potency was 25.1 µM (active).
On to `COc1ccc(C)cc1NC(=O)CN1C(=O)NC(c2ccccc2Cl)C2=C1COC2=O` (configuration not stated), for which the Potency result is “inactive”.
As for `CNC(=O)[C@@H]1C[C@@H](O)CN1C1CCN(C(=O)c2ccc(OC)c(F)c2)CC1`, the entry is “inactive”; as for `CC(=O)N1CCC(Cc2ccc(C(=O)NC3CC3)cc2)CC1`, “inactive”; as for `COc1ccc(C(=O)N2CCC(n3cc(-c4nc(C(C)C)no4)nn3)CC2)cc1F`, “inactive”.
In the case of `CCOc1cc(C)c(CN2C[C@@H](CN(C)C)C[C@H](CO)C2)cc1C(C)C`, the Potency is 35.5 µM (active).
As for `CN1CCN(C(=O)c2ccc3c(c2)OCCO3)CC1=O`, the entry is “inactive”.
For the compound `COCC1CN(C(=O)c2ccc(C#N)cc2)CC12CCOCC2` (configuration not stated), the Potency entry is “inactive”.
As for `COc1ccccc1NC(=O)C1c2ccccc2C(=O)N(CC(C)C)C12CCCC2` (configuration not stated), the figure is 70.8 µM (active).
Regarding `COc1ccccc1-c1ccc(CN2CCCCC2C(=O)NCc2cccc(Cl)c2)cc1` (configuration not stated), the Potency is 22.4 µM (active).
With `COCCn1c(C)cnc1CC1CCN(C(=O)c2ccc(OC)cc2OC)CC1`, the Potency entry is “inactive”.
Take `Cc1noc([C@@H]2CC(F)(F)CN2C(=O)c2cc(C)on2)n1`: the Potency entry was “inactive”.
For the compound `O=C(c1ccc(Cl)cc1)N1CCN(CCn2nc3n(c2=O)CCCC3)CC1`, the Potency result was “inactive”.
As for `COC(=O)CCNC(=O)C1c2ccccc2C(=O)N(CC(C)C)C12CCCC2` (configuration not stated), the entry is “inactive”; as for `NCC(=O)N1CCCC2(Cc3ccccc3CN2C(=O)c2cccc(Cl)c2)C1` (configuration not stated), 70.8 µM (active); as for `c1ccc2sc(C3CCCN(Cc4cc5n(n4)CCNC5)C3)nc2c1` (configuration not stated), “inactive”.
As for `CN1C[C@H](NCc2nccn2C)CCC[C@@H](C(=O)NC2CC2)CC1=O`, the entry is “inactive”.
On to `CC(C)Oc1ccc(CN2CCCC(COc3ccccc3C(=O)N3CCCC3)C2)cc1` (configuration not stated), for which the Potency was 39.8 µM (active).
As for `COc1ccc(-c2cccc(C(=O)N3CCN(C(=O)c4ccc(F)cc4)CC3)c2)nn1`, the entry is “inactive”.
As for `Cc1ccccc1S(=O)(=O)N1CCN(C(=O)N2CC3CC(C2)[C@H]2CCCC(=O)N2C3)CC1` (some centres not stated), the entry is “inactive”; as for `O=C(c1ccc2c(c1)OCO2)N1CCC2(C1)C(=O)Nc1ccccc12` (configuration not stated), “inactive”; as for `COCCOCC(=O)N1CCC2(CC1)NCCc1c2[nH]c2ccccc12`, “inactive”.
As for `CN(C)CCNC(=O)C(C)(C)Oc1nn(Cc2cccc(Cl)c2)c2ccccc12`, the figure is 31.6 µM (active).
`CN(C)CC(O)COc1ccc(CN(C)C2CCSCC2)cc1` (configuration not stated): the Potency result is “inactive”.
As for `O=S(=O)(Cc1ccccc1)N1CCCC(Cc2nncn2CC2CC2)C1` (configuration not stated), the entry is “inactive”.
As for `O=C(NC[C@H]1O[C@@H](CO)[C@@H](O)[C@H]1N1CCN(c2ccccc2)CC1)c1ccccc1Cl`, the entry is “inactive”; as for `O=C(c1ccccc1F)N1CCC2(CC1)N(c1ccccc1)C(=O)CS2(=O)=O`, “inactive”; as for `COCc1nnc2n1CCC(NC(=O)CCc1c(C)nn(C)c1C)CC2` (configuration not stated), “inactive”.
As for `COc1ccc(CC(=O)N2CCC(Cc3nc(-c4cnccn4)no3)CC2)cc1Cl`, the entry is “inactive”; as for `Fc1ccccc1-c1n[nH]c2c1CN(Cc1cccc3c1OCO3)CC2`, 44.7 µM (active); as for `Cc1cccc(OCC(=O)N2CCC[C@H]2c2nc(-c3ccccc3)no2)c1`, “inactive”.
For `Cc1cccc(S(=O)(=O)N2CCC(n3cnnc3C(C)C)CC2)c1`, the Potency entry is “inactive”.
Turning to `COC(=O)c1c(NC(=O)c2ccccc2)c2cc(NC(C)C)cnc2n1CC1CCCO1` (configuration not stated), the Potency result was “inactive”.
As for `O=C(c1nc(-c2cccnc2)c2cnccn12)N1CCN(c2ncccn2)CC1`, the entry is “inactive”; as for `CCN1c2cc(C(=O)Nc3ccc(SC)cc3)ccc2C(=O)N2CCCCCC21` (configuration not stated), 22.4 µM (active); as for `O=C(NC1CCCCC1)C1CN(S(=O)(=O)c2cccc(Cl)c2)CC12CCOCC2` (configuration not stated), “inactive”.
On to `Cc1ccc(CNC(=O)N2CCC3(CC2)CC(N(C2CC2)S(C)(=O)=O)CCO3)cc1` (configuration not stated), for which the Potency entry was “inactive”.
As for `CC(=O)N1CCC(N2CCOC[C@H]2c2ncc(-c3ccc(Cl)s3)[nH]2)CC1`, the entry is “inactive”.
Turning to `CCN1CCN(C(=O)c2ccc3nnc(Cc4ccc(Cl)cc4)n3c2)CC1`, the Potency result is “inactive”.
As for `COCCOCc1nc(C2CCCCN2C(=O)Nc2ccc(F)cc2F)no1` (configuration not stated), the entry is “inactive”; as for `O=C1CC2(CCN(C(=O)C3CCN(C(=O)Cc4ccccn4)CC3)CC2)Oc2ccccc2N1`, “inactive”.
Turning to `O=C(c1cccc(Br)c1)N1CCN(C2CCN(Cc3ccccn3)C2=O)CC1` (configuration not stated), the Potency result was “inactive”.
In the case of `O=C(c1cccnc1)N1CCC(Nc2cccnc2)C1` (configuration not stated), the Potency entry was “inactive”.
As for `COc1ccc(CCNC(=O)c2nnn3cc(-c4ccccc4)[nH]c(=O)c23)cc1OC`, the Potency result was “inactive”.
With `Cc1ccc(NC(=O)[C@@H]2CNC[C@H](C(=O)NCc3ccccn3)C2)cn1`, the Potency entry was “inactive”.
As for `CC(C)(CC(=O)O)CC(=O)N[C@H]1CO[C@H]2[C@@H]1OC[C@@H]2Nc1nccc(-c2ccc3c(c2)OCO3)n1`, the entry is “inactive”; as for `CC(=O)N1CCC(C2CCN(C(=O)CCCc3nc4ccccc4[nH]3)C2)CC1` (configuration not stated), “inactive”.
For the compound `NC(=O)CCNC(=O)C1=C[C@@H](NC(=O)Nc2ccccc2Br)[C@@H](O)[C@H](O)C1`, the Potency entry is “inactive”.
As for `O=C1N[C@H](CC(=O)N2CCN(Cc3ccccc3)CC2)C(=O)Nc2ccccc21`, the entry is “inactive”; as for `CN(C)[C@@H]1[C@@H](NC(=O)CCn2cnc3ccccc3c2=O)[C@H]2CCO[C@H]21`, “inactive”.
As for `O=C(O)C[C@@H]1CCN(S(=O)(=O)c2ccccc2)C[C@@H]1CC1=NCCc2cc(F)ccc21`, the entry is “inactive”; as for `CC(=O)NCc1nnc2n1C(C(=O)N1CCN(C)CC1)CC2` (configuration not stated), “inactive”; as for `CCN1c2cc(C(=O)NCc3ccccc3C(F)(F)F)ccc2C(=O)N2CCCCCC21` (configuration not stated), 39.8 µM (active).
As for `CNC(=O)[C@@H]1CN(C(=O)Cn2c(=O)oc3ccccc32)C[C@H]1c1n[nH]c(C)n1`, the entry is “inactive”; as for `Cc1noc(C)c1[S+](=O)([O-])N1CCCC(C(=O)N2CCC(c3ccccc3)CC2)C1` (configuration not stated), 44.7 µM (active).
For the compound `CCN(Cc1cnn(CC)c1)C(=O)C1CCCCC(=O)N1Cc1cccc(OC)c1` (configuration not stated), the Potency entry was “inactive”.
As for `Cc1cc2nc3n(c(=O)c2n1CC(=O)Nc1cc(F)cc(F)c1)CCCC3`, the entry is “inactive”; as for `O=C(O)C[C@@H]1CCN(C(=O)C2CCCCC2)C[C@@H]1CCN1CCN(c2ccccc2)CC1`, “inactive”.
`C#CCNC(=O)C1CCN(Cc2ccccc2-c2ccccc2F)CC1`: the Potency result is “inactive”.
As for `COCCOC1CN(C2CCN(C(=O)C3CCOCC3)CC2)C12CCCCC2` (configuration not stated), the entry is “inactive”.
Take `COCc1nc(-c2ccc(NC(=O)Cn3nc4c(cc3=O)CCCC4)cc2)n[nH]1`: the Potency result was “inactive”.
As for `CCn1ccc(C(=O)N2CCCC(c3noc(COC)n3)C2)n1` (configuration not stated), the entry is “inactive”; as for `O=C(O)CC1(CC(=O)N2CCN3C(=O)c4cc(-c5ccsc5)ccc4NC(=O)[C@H]3C2)CCCC1`, “inactive”.
As for `CCCOCCCNC(=O)c1c(C)noc1-c1ccccc1Cl`, the entry is “inactive”.
As to `CCNC(=O)c1cccnc1OC1CCN(C(=O)CC2CCCC2)C1` (configuration not stated), the Potency entry is “inactive”.
As for `COc1ccc(C(=O)N[C@@H]2CCC[C@@H]2C(=O)NCc2cccc(OC)c2)cc1`, the entry is “inactive”.
As for `COc1ccccc1C(O)c1nc(Nc2ccc(C(F)(F)F)cc2)n[nH]1` (configuration not stated), the figure is 89.1 µM (active); as for `Cc1nnc2n1C(C)CN(C(=O)CCCc1nc(-c3ccncc3)no1)C2` (configuration not stated), “inactive”; as for `CN(C)C[C@@H]1CN(S(C)(=O)=O)C[C@H]1NC(=O)c1ccc(C#N)cc1`, “inactive”.
As for `O=C(Nc1ccc(F)cc1)C1CCCN(Cc2cccc(-c3ccc(F)cc3F)c2)C1` (configuration not stated), the figure is 35.5 µM (active); as for `CS(=O)(=O)N1CCC(C2CCN(C(=O)Cc3cccs3)C2)CC1` (configuration not stated), “inactive”; as for `O=C(NC1CCN(C(=O)N2CC3CC(C2)[C@H]2CCCC(=O)N2C3)CC1)c1ccsc1` (some centres not stated), “inactive”.
With `Cc1cc(C[C@@H]2COC[C@@H]2NC(=O)C2CCN(C(=O)N(C)C)CC2)on1`, the Potency result is “inactive”.
As for `O=C1NCc2ccccc2CC12CCCN(Cc1ccc(F)cc1O)C2` (configuration not stated), the entry is “inactive”; as for `O=C1CN(Cc2ccc(-c3ccccc3)cc2)CCN1c1cc(Cl)ncn1`, 31.6 µM (active); as for `COc1ccccc1C(=O)NCC1Cn2cccc2C(=O)N1Cc1cccnc1` (configuration not stated), “inactive”.
